Hits are enriched below; roughly 12% of the tested compounds scored in any of these assays.
HP1b binding inh = HTS for Inhibitors of HP1-beta Chromodomain Interactions with Methylated Histone Tails. AlphaScreen HP1-beta / biotin-H3K9me3 peptide binding. hit rate 0.56% among 390,000. Potency, µM (doses to about 114 µM), usual class: inhibitors. Chromobox protein homolog 1 (Homo sapiens), P83916; note: nearly all actives have a fitted effect of over 70% in size
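Compound inhibition of the preformed complex between 50 nM HP1-beta and 50 nM biotinylated H3K9me3 peptide was read by AlphaScreen. Buffer was PBS pH 7.4 with 0.01% Tween-20. Incubations ran 30 min at room temperature, with 10 ug/mL donor/acceptor beads.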
G9a inh = qHTS Assay for Inhibitors of Histone Lysine Methyltransferase G9a | G9a H3K9 monomethylation, AlphaScreen, 2 h | Potency, µM (titrated, usually from 102 µM), hits mostly inhibitors | hit rate 8.8% among 350,000; note: nearly all actives have a fitted effect of over 75% in size
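Signal arises when biotinylated H3K9 peptide, once monomethylated, bridges streptavidin donor and antibody-captured acceptor beads. Enzyme at 20 nM was preincubated 15 min with test compounds; peptide 500 nM and SAM 20 uM then reacted for 2 h.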
PLK1 PBD inh = qHTS for Inhibitors of PLK1-PDB (polo-like kinase 1 - polo-box domain): Primary Screen | Potency, µM, usual class: inhibitors | Plk1 PBD binding of FITC phosphopeptide, fluorescence polarization | hit rate 2.8% among 360,000; note: series mostly up to about 57 µM; nearly all actives have a fitted effect of over 65% in size
Sfp inh = qHTS Assay for Inhibitors of Bacillus subtilis Sfp phosphopantetheinyl transferase (PPTase); 4'-phosphopantetheinyl transferase ffp (Bacillus subtilis), Q9F4F7; hit rate 3.5% among 310,000; Biochemical Sfp PPTase activity, qHTS; AID 1490, 2009; Potency, µM, most hits filed as inhibitors;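 note: the enzyme is Sfp with the accession as filed and its product quenches rhodamine fluorescence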
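Step 1, compound plus 15 nM Sfp-PPTase, 15 min, room temperature. Step 2, add rhodamine-CoA (5 uM) and BHQ-2-YbbR (12.5 uM). Step 3, read 525/598 nm fluorescence at 0 and 30 min.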
JMJD2A Tudor inh = qHTS Assay for Inhibitors of JMJD2A-Tudor Domain | Lysine-specific demethylase 4A (Homo sapiens), O75164 | AlphaScreen JMJD2A-Tudor / H3K4me3 peptide binding | Potency, µM (series often up to 114 µM), hits mostly inhibitors | hit rate 4.4% among 390,000 | AID 504339, 2011; note: nearly all actives have a fitted effect of over 50% in size
Target sequence (O75164 whole entry, looked up, the tested form may be a part): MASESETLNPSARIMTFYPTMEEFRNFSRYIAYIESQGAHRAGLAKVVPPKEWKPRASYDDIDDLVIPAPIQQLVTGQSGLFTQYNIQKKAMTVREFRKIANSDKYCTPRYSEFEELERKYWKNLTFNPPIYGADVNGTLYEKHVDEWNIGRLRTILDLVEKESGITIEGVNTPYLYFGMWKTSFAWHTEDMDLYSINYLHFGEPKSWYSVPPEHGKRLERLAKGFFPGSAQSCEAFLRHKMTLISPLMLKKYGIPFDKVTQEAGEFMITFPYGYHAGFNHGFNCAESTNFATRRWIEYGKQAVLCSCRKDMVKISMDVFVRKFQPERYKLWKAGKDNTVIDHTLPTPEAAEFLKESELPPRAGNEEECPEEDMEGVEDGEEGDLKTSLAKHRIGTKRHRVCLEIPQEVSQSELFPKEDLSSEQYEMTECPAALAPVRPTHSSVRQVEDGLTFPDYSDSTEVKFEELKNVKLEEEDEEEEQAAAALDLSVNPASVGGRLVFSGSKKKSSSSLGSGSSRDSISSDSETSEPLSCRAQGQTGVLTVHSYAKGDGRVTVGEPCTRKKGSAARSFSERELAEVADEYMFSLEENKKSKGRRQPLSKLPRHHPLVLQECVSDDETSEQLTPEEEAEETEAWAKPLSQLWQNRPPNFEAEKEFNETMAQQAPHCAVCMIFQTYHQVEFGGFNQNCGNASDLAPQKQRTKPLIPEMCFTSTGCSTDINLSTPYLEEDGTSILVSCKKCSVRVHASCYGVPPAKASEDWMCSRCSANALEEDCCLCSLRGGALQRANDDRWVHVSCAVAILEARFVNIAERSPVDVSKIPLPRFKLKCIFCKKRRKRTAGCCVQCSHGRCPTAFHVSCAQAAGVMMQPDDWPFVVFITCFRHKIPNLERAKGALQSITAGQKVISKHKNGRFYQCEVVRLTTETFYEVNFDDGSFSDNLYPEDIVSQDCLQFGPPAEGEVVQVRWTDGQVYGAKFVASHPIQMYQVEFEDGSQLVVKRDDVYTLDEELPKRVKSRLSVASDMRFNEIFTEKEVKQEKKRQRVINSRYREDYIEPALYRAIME
BAZ2B inh = qHTS Assay for Inhibitors of BAZ2B | AID 504333, 2011 | Bromodomain adjacent to zinc finger domain protein 2B (Homo sapiens), Q9UIF8 | hit rate 4.4% among 360,000 | Potency, µM (doses to about 114 µM), most hits filed as inhibitors | AlphaScreen BAZ2B-H3K14Ac peptide displacement; note: nearly all actives have a fitted effect of over 60% in size
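Compounds, titrated to a top concentration of 110 uM, were incubated 30 min at room temperature with preformed BAZ2B/acetyl-K14 H3 peptide complex (50 nM each). Proximity signal was measured by AlphaScreen after 20 min with beads.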
Numbers stand for hits; - = inactive; ? = inconclusive; . = no result shown; [ ] = another dose, or the depositor's remark. Calls come from the whole dose curve; as a rule, active = well fitted curve in the direction sought with a large enough effect; inconclusive = small, poorly fitted or top-dose-only effect, or another doubt; inactive = no such curve, though single readings can be large; an effect the other way counts as inactive or inconclusive.

SMILES	HP1b binding inh	G9a inh	PLK1 PBD inh	Sfp inh	JMJD2A Tudor inh	BAZ2B inh
O=C(NCC1(c2ccccc2)CCCC1)c1ccco1	-	-	-	-	-	-
CC(/C=N/NC(=O)c1nnn(-c2nonc2N)c1CN1CCCCC1)=C\c1ccccc1	-	.	-	-	-	-
COP(=O)(OC)OC(c1ccc(Cl)cc1)P(=O)(OC)OC (stereo not given)	.	-[12.7 µM]	.	-	.	.
COc1cc(O)c(C(=O)O)c(O)c1	.	.	.	-	.	.
COc1cc2c(cc1OC)C(C(=O)Nc1ccccn1)C(c1cccnc1)N(C)C2=O (stereo not given)	-	.	-	-	-	79µM
CN(C(=O)/C=C/c1ccco1)c1ccccc1C(=O)O	-	25µM	-	50µM	-	?
Cc1ccc(S(=O)(=O)N2CCN(Cc3nc4ccc(C)cc4o3)CC2)c(C)c1	-	-	.	.	-	-
C=CCNC(=O)c1ccccc1NC(=O)C1CC(=O)N(C(C)C)C1 (stereo not given)	-	-[0.501 µM]	-	-	-	-
CC(C)NC(=O)Cn1nc(N2CCN(c3ccccc3)CC2)ccc1=O	-	-	.	.	-	-
CO[C@H]1COC(=O)C/C=C\[C@@H](C)COC(=O)[C@@H](C)NC(=O)C/C=C\[C@@H]1C	.	.	.	-	.	.
COC(=O)c1ccccc1N1C(=O)[C@@H]2C(c3ccc(F)cc3)=NO[C@@H]2C1=O	-	-	-	-	-	.
CCN(CC)S(=O)(=O)c1ccc(O)c(NS(=O)(=O)c2ccccc2F)c1	?	1.41µM	23.8µM	50.1µM	-	-
CCc1ccc(NC(=O)CN2C(=O)c3ccccc3Sc3ccc(C(=O)N4CCCC4)cc32)cc1	-	-	.	.	-	-
Cc1ccc(S/C(=N/S(=O)(=O)c2ccc(Cl)cc2)c2ccccc2)cc1	-	.	.	.	-	.
Cc1ccc(-c2ccc(=O)n(CC(=O)NCCc3ccc(Cl)cc3)n2)cc1	-	-	.	.	89µM	-
O=[N+]([O-])c1cc(Br)c(OCc2nnc(-c3ccccc3)o2)c(Br)c1	-	28µM	-	-	-	?
Nc1cccc2nsnc12	-	11µM	?	-	-	-
NC(=O)[C@@H]1CCCNc2c(F)cc([N+](=O)[O-])cc2C(=O)N[C@@H](CCC(=O)O)C(=O)N[C@@H](CO)C(=O)N1	-	79.4µM	-	-	-	-
COc1cccc(C(=O)NN/C(C)=C/C(=O)C(F)(F)C(F)(F)C(F)(F)F)c1	-	-	26.7µM	-	?	-
O=C1C2C3C=CC(C3)C2C(=O)N1CCc1ccccc1 (stereo not given)	-	-[0.501 µM]	-	-	-	?
COc1ccc(-n2nnnc2SCC(=O)NCc2ccco2)cc1OC	-	50µM	-	-	-	?
CC(=O)Nc1ccc(-c2csc(NC(=O)C3CSC4(C)CCC(=O)N34)n2)cc1 (stereo not given)	-	-	-	.	-	-
Cc1ccc(Cn2c(CNS(=O)(=O)c3ccc(C(C)(C)C)cc3)nc3cccnc32)cc1	-	-	.	.	-	-
O=c1c2ccccc2[nH]c(=S)n1CCN1CCCC1	-	17.8µM	-	-	-	-
Cc1ccc(NC(=O)c2ccc3c(c2)CCN3S(C)(=O)=O)cc1	.	.	-	.	.	.
SMILES	HP1b binding inh	G9a inh	PLK1 PBD inh	Sfp inh	JMJD2A Tudor inh	BAZ2B inh
O=C(NCc1ccc(Cl)cc1)C(=O)Nc1nccs1	-	50µM	-	-	-[11.4 µM]	-
Cc1cccc(NC(=O)C(Cc2ccccc2)NS(=O)(=O)c2ccc3c(c2)c(=O)n(C)c(=O)n3C)c1 (stereo not given)	-	-	.	.	-	89.1µM
O=C(Nc1cc(S(=O)(=O)N2CCCCC2)ccc1N1CCOCC1)c1ccc(F)cc1	-	-	-	.	-	-
C#CCOCCOCCOCCNc1nc(N2CCN(C(=O)[C@H]([C@@H](C)CC)n3cc([C@@H](N)Cc4ccc(O)cc4)nn3)CC2)nc(N2CCN(C(=O)[C@H](Cc3ccc(O)cc3)n3cc([C@@H](N)CC(C)C)nn3)CC2)n1	-	?	-	-	14µM	56µM
COc1ccc(CN2CCN(CCCc3ccccc3)C(CCO)C2)c(OC)c1 (stereo not given)	-	-	-	-	-	-
CCN1/C(=C\C(=S)Nc2ccccc2)Sc2ccccc21	?	?	24µM	20µM	25µM	?
COc1ccc(Cl)cc1-c1nc(SCC(=O)NC2CC2)n[nH]1	-	-	19µM	-	?	-
COc1ccc(CCNC(=O)c2cc3cc(F)ccc3nc2C)cc1OC	-	.	-	.	-	.
Cc1cc(C)cc(N(CC(=O)NCC2CCCO2)C(=O)CN2C(=O)COc3ccccc32)c1 (stereo not given)	-	-[12.7 µM]	30µM	-	?	-
COc1cc(C2C(C#N)=C(N)Oc3cc(N(C)C)ccc32)cc2c1OCO2 (stereo not given)	?	?	-	-	50µM	45µM
CC1=NN(c2ccccc2)C(=O)/C1=C\C=C\c1ccccc1	10µM	2.2µM	-	-	10µM	4µM
C=CCOC[C@@H]1CN2[C@H](c3ccc(Br)cc3)[C@@H](C)CC[C@H]2C(=O)O1	.	.	.	-	.	.
CCn1c(COc2ccccc2OC)nnc1SCC(=O)NC1CCCC1	-	-	-	-	-	-
CC(C)c1ccc(CCNC(=O)CSC(=S)N2CCCC2)cc1	-	16µM	27µM	.	-	-
CS(=O)(=O)C1=NSC2=NC(=O)/C(=C\c3ccc(-c4ccccc4)o3)C(=N)N21	.	50µM	.	-	.	-
COc1ccccc1-n1c(-c2ccccc2)n[nH]c1=S	-	.	-	71µM	2.8µM	-
COc1ccc(NC(C)C(=O)Nc2ccc(C#N)cc2)cc1Cl (stereo not given)	-	-	-	-	?	?
O=C(COC(=O)c1ccccn1)Nc1nc(-c2ccccc2)cs1	-	-	-	-	79.4µM	50.1µM
CCN(CC)S(=O)(=O)c1ccc(C)c(NC(=S)N2CCN(c3ccccn3)CC2)c1	-	32µM	30µM	?	-	-
O=C(Oc1ccc(/C=N/O)cc1)c1ccccc1Cl	-	?	-	-	-	-
COc1cc(/C=N/NC(=O)COc2ccccc2C)ccc1OC(=O)c1cccs1	-	.	-	-	-	-
Cc1ccccc1-c1cc(-n2ccnc2)ncn1	.	.	.	-	.	.
CCc1cccc(NC(=S)N(CCOC)C(C)c2ccco2)c1 (stereo not given)	-	-[12.7 µM]	-	56µM	-	-

Bioassay records as filed in PubChem BioAssay.
